Only some compounds are listed: those with a hit (about 3.4% of all), similar ones and a draw of the others.
PLCb3 inh: blocks human PLC-beta3 enzyme activity | Q01970 | Purified PLC-beta3, fluorogenic substrate, fluorescence | inhibition, % at 12.2 µM | actives 0.18% (n = 370,000) | AID 720704; in the data active = inhibition above about 11%;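 note: 0% = median of compound wells on plate and 100% = full blocker control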
PLC-gamma1 inh: blocks human PLC-gamma1 enzyme activity; purified PLC-gamma1, fluorogenic substrate, fluorescence; actives 0.84% (n = 370,000); AID 720700; inhibition, % at 12.2 µM; in the data active = inhibition above about 9.5%
HGIII-sPLA2 inh: Blocks human group III sPLA2 activity | actives 0.56% (n = 370,000) | QFRET BODIPY PC-A2 liposome hydrolysis, fluorescence | AID 743126 | inhibition, % at 12.2 µM;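 active = inhibition above mean plus 3 SD of compounds lying within the high and low control bounds, cut at about 19% in these data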;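 note: 0% = median of test compound wells and 100% = no enzyme DMSO wells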
ADAM10 inh: inhibitors of human ADAM10. recombinant ADAM10, EDANS/DABCYL FRET peptide cleavage, 3 h. inhibition, % at 7 µM. actives 0.62% (n = 370,000). AID 720582;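 active = inhibition above a per-campaign cutoff equal to the mean of compounds falling between control-based bounds plus 3 SD, cut at about 20% in these data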;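 note: 0% = DMSO wells while the 100% control is not disclosed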
ADAM17 inh: ADAM17 inhibition, QFRET primary screen; inhibition, % at 6.95 µM; recombinant ADAM17, EDANS/DABCYL FRET peptide cleavage; actives 0.83% (n = 370,000);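 active = inhibition above the mean of compounds lying between control limits plus 3 SD, set per campaign, cut at about 8.5% in these data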;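 note: 0% = DMSO-only wells as the low control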
KLK7 zymogen act: proKLK7 (human) activation, primary screen | actives 0.9% (n = 370,000) | P49862 | activation, % at 7 µM | purified proKLK7, EDANS-DABCYL substrate fluorescence; 100% is mature enzyme control, 0% vehicle;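 active = activation above the mean of all tested compounds plus 3 SD, computed per campaign excluding outliers beyond control limits, cut at about 13% in these data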
Target sequence (P49862 whole entry, looked up): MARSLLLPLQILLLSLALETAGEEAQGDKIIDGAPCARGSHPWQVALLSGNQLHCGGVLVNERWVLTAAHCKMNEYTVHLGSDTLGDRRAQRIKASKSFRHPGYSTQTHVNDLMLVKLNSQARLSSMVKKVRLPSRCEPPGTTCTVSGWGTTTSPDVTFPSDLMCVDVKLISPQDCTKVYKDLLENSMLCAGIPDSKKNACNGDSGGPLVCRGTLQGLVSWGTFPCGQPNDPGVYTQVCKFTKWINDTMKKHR
KLK7 act conf: confirmation of human kallikrein-7 zymogen activators; shares compounds with KLK7 zymogen act; purified proKLK7, EDANS-DABCYL substrate fluorescence; scaled: vehicle 0, mature enzyme 100; activation, % at 7 µM; actives 68% (n = 3,200);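 active = activation, as change over the incubation, above the mean of all tested compounds plus 3 SD, cut at about 13% in these data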
EDANS interfere: fluorescence interference counter-screen for KLK7 activators; actives 80% (n = 3,200); activation, % at 7 µM; EDANS-DABCYL substrate fluorescence interference, no enzyme, 4 h; solvent 0%, active enzyme control 100%; shares compounds with KLK7 zymogen act;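 active = activation above the all-compound mean plus 3 SD, ignoring values outside control-based bounds, cut at about 4.8% in these data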;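 note: value is the 4 h activation minus the activation read at time zero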
EDANS interf: EDANS fluorescence interference in dose response, no enzyme; shares compounds with KLK7 zymogen act; EDANS-DABCYL peptide fluorescence interference; EC50, µM; actives 20% (n = 250); AID 720493;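 active = compounds that raise the fluorescence signal in this interference counterscreen, with EC50 at or below 10 µM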;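 note: intact quenched peptide substrate alone read at 355 nm excitation and 520 nm emission; signal is fluorescence gain from T0 to T4 after four hours at room temperature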
Starred values were filed as active, the others as inactive; i = inactive; x = no result shown.

SMILES | PLCb3 inh | PLC-gamma1 inh | HGIII-sPLA2 inh | ADAM10 inh | ADAM17 inh | KLK7 zymogen act | KLK7 act conf | EDANS interfere | others
CN(Cc1ccccc1)C(=O)c1ccc(Nc2nc(C(N)Cc3ccccc3)cs2)nc1 (stereo not given) | -28 | -19 | 2 | -12 | -3 | 0 | x | x
COC(=O)c1c(NC(=O)c2ccnn2C)sc(C)c1C | -11 | -7 | 2 | 4 | 0 | 0 | x | x
COc1ccccc1C(=O)Oc1ccc2ccc(=O)oc2c1 | i | i | 1 | i | i | 356* | 693* | 694*
COc1ccc2nc(-c3ccc(Cl)cc3)cc(C(=O)O)c2c1 | -434 | -289 | -4 | i | i | 25* | 27* | 44*
CCOC(=O)c1cc(N2CCCCC2)nc2ccccc12 | -287 | -194 | -3 | -214 | -54 | 17* | 3 | 4.9*
Cc1cc2cc3c(=O)[nH]c(=O)nc-3n(CC(O)C(O)C(O)CO)c2cc1C (stereo not given) | i | i | 8 | i | i | 48* | 61* | 71*
CC(=O)Nc1ccc(S(=O)(=O)N[C@@H](C)C(=O)N2CCN(c3ccccn3)CC2)cc1 | -1 | 6 | -1 | -4 | 0 | 0 | x | x
CCOc1cc(/C=N/NC(=O)C(=O)N/N=C/c2ccc(O)c(OCC)c2)ccc1O | -25 | -14 | 8 | -3 | -6 | 16* | -21 | -8
COC(=O)C1CN(CC(C)C)CCS(=O)(=O)N1Cc1ccc(OC)cc1 (stereo not given) | 2 | 3 | 0 | 4 | -2 | 0 | x | x
O=C(Oc1ccc(C(=S)N2CCOCC2)cc1)c1ccc(Br)cc1 | -1 | 0 | 4 | 4 | 1 | 0 | x | x
CCOc1ccc(/C(O)=C2/C(=O)C(=O)N(c3ccccn3)C2c2ccc(F)cc2)c(C)c1 (stereo not given) | -65 | -45 | -1 | 1 | -6 | 14* | 19* | 20*
COc1ccc(C(C)c2cn(C)c3ccccc23)cc1 (stereo not given) | -8 | -4 | 11 | -20 | -3 | 0 | x | x
COc1ccc(CN2CCC(CNC(=O)Nc3ccc(Cl)cc3)CC2)cc1 | 1 | 2 | -3 | -7 | 5 | -1 | x | x
Cc1ccc(S(=O)(=O)c2c(N)n(CCCN(C)C)c3nc4ccccc4nc23)cc1 | i | i | -26 | i | i | 36* | -43 | -48
COC(=O)[C@@]12CCCCC=C1N(CCc1ccc(Cl)cc1)C(=O)[C@H]2CC(=O)NCCc1ccccc1OC | 1 | -3 | 0 | -4 | -3 | 0 | x | x
C=CC[C@@H]1NN2C(=O)[C@@H](CCc3ccccc3)[C@@H]3c4ccccc4C=NN3[C@@H]2c2ccccc21 | -4 | 2 | 14 | 3 | 0 | 0 | x | x
COc1cccc(C(=O)Nc2cc(-c3cn4cccnc4n3)ccc2C)c1 | i | i | -8 | i | i | 31* | 12 | -2
Cc1ccc(S(=O)(=O)NN2C(=O)c3ccccc3NC2c2ccccc2F)cc1 (stereo not given) | -70 | -43 | 1 | -103 | -32 | 3 | x | x
COc1ccc(OC)c(/C=N/NC(=O)CN2CCSCC2)c1 | i | i | 2 | i | -430 | 24* | 56* | 47* | EDANS interf=i
CC[C@]12c3[nH]c4cc(-c5ccco5)ccc4c3CCN1C(=O)[C@@H](CC(=O)NCCC1=CCCCC1)C[C@@H]2C(=O)N1CCN(C(=O)C2CC2)CC1 | i | i | -22 | -478 | -150 | 30* | 14* | 17*
CC1CCCCN1C(=O)c1ccc(CNC(=O)c2cccc(Br)c2)cc1 (stereo not given) | 2 | -2 | -4 | -5 | -1 | 0 | x | x
O=C(/C=C/c1cccc([N+](=O)[O-])c1)NCCSCc1ccc(Cl)cc1Cl | 1 | 2 | -2 | -1 | -4 | 0 | x | x
CCc1ccc(NS(=O)(=O)c2ccc(OC)c(C)c2)cc1 | 0 | 1 | -25 | 11 | 1 | 0 | x | x
O=C(Cc1cccc2ccccc12)N/N=C1\CCCc2ccccc21 | -5 | -4 | -9 | -11 | -3 | 1 | x | x
Cc1cc2c([nH]c3ccccc32)c(C)n1 | i | i | -5 | i | -377 | 33* | 28* | 25*
SMILES | PLCb3 inh | PLC-gamma1 inh | HGIII-sPLA2 inh | ADAM10 inh | ADAM17 inh | KLK7 zymogen act | KLK7 act conf | EDANS interfere | others
CC(C)C(NC(=O)[C@H](Cc1ccccc1)NC(=O)OCc1ccccc1)P(=O)(O)OC(Cc1ccccc1)C(=O)O (stereo not given in full) | 1 | 5 | 11 | -4 | -8 | x | x | x
Nc1nc2ncccc2cc1C(=O)c1c[nH]c2ccccc12 | -1 | 1 | -7 | 0 | -2 | 0 | x | x
CC(C)OCCCn1c(=N)c(C(N)=S)cc2c(=O)n3ccccc3nc21 | -357 | -297 | 3 | i | -392 | 22* | 4 | 4.3*
O=C(NCCNc1ccc([N+](=O)[O-])cc1C(F)(F)F)c1ccccc1 | 2 | 2 | 12 | 2 | 3 | 0 | x | x
COc1ccc(/C=C/c2cc(C(=O)O)c3ccccc3n2)cc1 | i | i | -109 | -104 | -31 | 13* | 72* | 72*
O=C(CN1c2ccccc2Sc2ccccc21)NNC(=S)Nc1ccc(Cl)cc1Cl | 0 | -3 | 17 | 6 | 1 | 0 | x | x
C=CCn1c(=N)c(C(=O)NCCCOC)cc2c(=O)n3ccccc3nc21 | i | i | 4 | i | i | 136* | 57* | 67*
CSc1nc(-c2ccc(Cl)cc2)nc(N)c1C#N | 0 | 4 | 4 | 10 | -1 | 0 | x | x
O=C(c1cnn2c(C(F)(F)F)cc(-c3cccs3)nc12)N1CCCC1 | -479 | -343 | 3 | -187 | -67 | 16* | 13* | 14*
C=CCn1c(=O)c(C#N)cc2c(=O)n3ccccc3nc21 | i | -426 | 4 | i | i | 39* | 67* | 83*
CN(Cc1ccco1)C(=O)CN1C(=O)NC(c2ccccc2)(c2ccccc2)C1=O | -8 | 1 | -13 | -7 | -1 | 0 | x | x
CC(C)(C)NC(=O)C[C@H]1C[C@H](C(=O)N2CCCCC2)[C@@]2(CCc3ccccc3)c3[nH]c4cc(-c5ccco5)ccc4c3CCN2C1=O | i | i | -5 | -471 | -140 | -17 | x | x
c1ccc(Cn2c(SCC3CCCCC3)nnc2-c2cccnc2)cc1 | -2 | -2 | 1 | 0 | -3 | 0 | x | x
O=C(NCc1nnc(SCC(=O)N2CCCC2)o1)c1ccccc1F | -2 | -2 | 0 | -6 | -7 | 62* | 0 | 1
CC1CCc2[nH]c3ccc(C(=O)NCCCOC(C)C)cc3c2C1 (stereo not given) | -30 | -17 | -28 | -33 | -10 | 14* | 12 | 12*

Screens from PubChem BioAssay.
